# ± gives the standard deviation of the averaged measurements.
# Experiments:
# Assay in all cases: promoter activity interaction Z-score (Lux/OD deviation from empty-vector control); higher = stronger promoter induction by the compound
# [1] = tested on: E. coli BW25113 acrABp lux reporter
# How it was run: (§1)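 Low-copy luxCDABE promoter reporters were carried by E. coli BW25113, either wild type or lacking one of three genes, grown in 40 µl LB Lennox in 384-well plates at 37°C. Each compound was run at four 1:2 dilutions in biological duplicates, with OD600 and luminescence read every 30 min for 12 h. Integration used 0–8 h for wild type and 1–9 h for deletion strains, and wells under 10% of the median growth value were removed. Luminescence normalised to growth was fitted against a control, and the Z-transformed residual is the score.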
# [2] = tested on: E. coli BW25113 micFp lux reporter
# How it was run: as §1
# [3] = tested on: E. coli BW25113 ompFp lux reporter
# How it was run: as §1
# [4] = tested on: E. coli BW25113 robp lux reporter
# How it was run: as §1
# [5] = tested on: E. coli BW25113 soxSp lux reporter
# How it was run: as §1
# [6] = tested on: E. coli BW25113 tolCp lux reporter
# How it was run: as §1
# [7] = 17.8 µg/ml, genetic background: wild type
# [8] = 17.8 µg/ml, genetic background: ΔmarA
# [9] = 17.8 µg/ml, genetic background: Δrob
# [10] = 17.8 µg/ml, genetic background: ΔsoxS
# [11] = 35.7 µg/ml, genetic background: wild type
# [12] = 35.7 µg/ml, genetic background: ΔmarA
# [13] = 35.7 µg/ml, genetic background: Δrob
# [14] = 35.7 µg/ml, genetic background: ΔsoxS
# [15] = 71.3 µg/ml, genetic background: wild type
# [16] = 71.3 µg/ml, genetic background: ΔmarA
# [17] = 71.3 µg/ml, genetic background: Δrob
# [18] = 71.3 µg/ml, genetic background: ΔsoxS
# [19] = 142.7 µg/ml, genetic background: wild type
# [20] = 142.7 µg/ml, genetic background: ΔmarA
# [21] = 142.7 µg/ml, genetic background: Δrob
# [22] = 142.7 µg/ml, genetic background: ΔsoxS
structure (smiles),measurement,setting,value
O=C(/C=C/C=C/c1ccc2c(c1)OCO2)N1CCCCC1 [Piperine],promoter activity interaction Z-score,[1]; [7],0.246 ± 0.24
same,promoter activity interaction Z-score,[1]; [8],2.16 ± 0.78
same,promoter activity interaction Z-score,[1]; [9],-0.45 ± 0.37
same,promoter activity interaction Z-score,[1]; [10],-0.228 ± 0.025
same,promoter activity interaction Z-score,[1]; [11],-0.267 ± 0.27
same,promoter activity interaction Z-score,[1]; [12],-0.218 ± 0.58
same,promoter activity interaction Z-score,[1]; [13],-0.35 ± 0.11
same,promoter activity interaction Z-score,[1]; [14],-0.339 ± 0.26
same,promoter activity interaction Z-score,[1]; [15],0.114 ± 0.35
same,promoter activity interaction Z-score,[1]; [16],1.19 ± 0.28
same,promoter activity interaction Z-score,[1]; [17],-0.349 ± 0.35
same,promoter activity interaction Z-score,[1]; [18],-0.246 ± 0.6
same,promoter activity interaction Z-score,[1]; [19],-0.023 ± 0.22
same,promoter activity interaction Z-score,[1]; [20],0.484 ± 0.7
same,promoter activity interaction Z-score,[1]; [21],-0.275 ± 0.24
same,promoter activity interaction Z-score,[1]; [22],0.0345 ± 0.17
same,promoter activity interaction Z-score,[2]; [7],0.0366 ± 0.31
same,promoter activity interaction Z-score,[2]; [8],-0.191 ± 0.14
same,promoter activity interaction Z-score,[2]; [9],0.0158 ± 0.19
same,promoter activity interaction Z-score,[2]; [10],-0.381 ± 0.062
same,promoter activity interaction Z-score,[2]; [11],-0.332 ± 0.016
same,promoter activity interaction Z-score,[2]; [12],-0.0943 ± 0.12
same,promoter activity interaction Z-score,[2]; [13],0.0827 ± 0.3
same,promoter activity interaction Z-score,[2]; [14],-0.204 ± 0.038
same,promoter activity interaction Z-score,[2]; [15],0.0474 ± 0.091
same,promoter activity interaction Z-score,[2]; [16],-0.151 ± 0.15
same,promoter activity interaction Z-score,[2]; [17],-0.00444 ± 0.34
same,promoter activity interaction Z-score,[2]; [18],-0.417 ± 0.16
same,promoter activity interaction Z-score,[2]; [19],0.0188 ± 0.37
same,promoter activity interaction Z-score,[2]; [20],0.0457 ± 0.14
same,promoter activity interaction Z-score,[2]; [21],-0.043 ± 0.02
same,promoter activity interaction Z-score,[2]; [22],-0.135 ± 0.14
same,promoter activity interaction Z-score,[3]; [7],-0.0829 ± 0.54
same,promoter activity interaction Z-score,[3]; [8],-1.35 ± 0.34
same,promoter activity interaction Z-score,[3]; [9],-0.822 ± 0.25
same,promoter activity interaction Z-score,[3]; [10],-0.433 ± 0.063
same,promoter activity interaction Z-score,[3]; [11],-0.415 ± 0.064
same,promoter activity interaction Z-score,[3]; [12],-1.08 ± 0.24
same,promoter activity interaction Z-score,[3]; [13],-0.634 ± 0.12
same,promoter activity interaction Z-score,[3]; [14],-0.567 ± 0.14
same,promoter activity interaction Z-score,[3]; [15],-0.476 ± 0.17
same,promoter activity interaction Z-score,[3]; [16],-1.71 ± 0.16
same,promoter activity interaction Z-score,[3]; [17],-0.778 ± 0.1
same,promoter activity interaction Z-score,[3]; [18],-1.09 ± 0.28
same,promoter activity interaction Z-score,[3]; [19],-0.342 ± 0.011
same,promoter activity interaction Z-score,[3]; [20],-0.966 ± 0.094
same,promoter activity interaction Z-score,[3]; [21],-0.486 ± 0.29
same,promoter activity interaction Z-score,[3]; [22],-0.548 ± 0.51
same,promoter activity interaction Z-score,[4]; [7],0.172 ± 0.75
same,promoter activity interaction Z-score,[4]; [8],-0.36 ± 0.095
same,promoter activity interaction Z-score,[4]; [9],0.172 ± 1.4
same,promoter activity interaction Z-score,[4]; [10],-0.316 ± 0.4
same,promoter activity interaction Z-score,[4]; [11],0.097 ± 0.42
same,promoter activity interaction Z-score,[4]; [12],-1.12 ± 0.12
same,promoter activity interaction Z-score,[4]; [13],-0.276 ± 0.084
same,promoter activity interaction Z-score,[4]; [14],-0.113 ± 0.51
same,promoter activity interaction Z-score,[4]; [15],-0.241 ± 0.27
same,promoter activity interaction Z-score,[4]; [16],-0.584 ± 0.63
same,promoter activity interaction Z-score,[4]; [17],0.349 ± 1.6
same,promoter activity interaction Z-score,[4]; [18],-0.312 ± 0.18
same,promoter activity interaction Z-score,[4]; [19],1.83 ± 1.8
same,promoter activity interaction Z-score,[4]; [20],0.000795 ± 0.15
same,promoter activity interaction Z-score,[4]; [21],0.186 ± 0.23
same,promoter activity interaction Z-score,[4]; [22],0.201 ± 0.43
same,promoter activity interaction Z-score,[5]; [7],0.109 ± 0.15
same,promoter activity interaction Z-score,[5]; [8],-0.193 ± 0.12
same,promoter activity interaction Z-score,[5]; [9],0.0591 ± 0.33
same,promoter activity interaction Z-score,[5]; [10],-0.222 ± 0.045
same,promoter activity interaction Z-score,[5]; [11],-0.168 ± 0.034
same,promoter activity interaction Z-score,[5]; [12],-0.0932 ± 0.073
same,promoter activity interaction Z-score,[5]; [13],0.0518 ± 0.4
same,promoter activity interaction Z-score,[5]; [14],-0.0694 ± 0.036
same,promoter activity interaction Z-score,[5]; [15],0.0967 ± 0.17
same,promoter activity interaction Z-score,[5]; [16],-0.245 ± 0.091
same,promoter activity interaction Z-score,[5]; [17],0.0476 ± 0.29
same,promoter activity interaction Z-score,[5]; [18],-0.421 ± 0.13
same,promoter activity interaction Z-score,[5]; [19],-0.0465 ± 0.24
same,promoter activity interaction Z-score,[5]; [20],-0.324 ± 0.079
same,promoter activity interaction Z-score,[5]; [21],-0.0385 ± 0.2
same,promoter activity interaction Z-score,[5]; [22],-0.403 ± 0.12
same,promoter activity interaction Z-score,[6]; [7],0.553 ± 0.54
same,promoter activity interaction Z-score,[6]; [8],0.188 ± 1.3
same,promoter activity interaction Z-score,[6]; [9],0.472 ± 2.8
same,promoter activity interaction Z-score,[6]; [10],-0.947 ± 0.95
same,promoter activity interaction Z-score,[6]; [11],0.236 ± 0.38
same,promoter activity interaction Z-score,[6]; [12],-0.452 ± 0.27
same,promoter activity interaction Z-score,[6]; [13],-0.598 ± 1.4
same,promoter activity interaction Z-score,[6]; [14],-0.521 ± 0.018
same,promoter activity interaction Z-score,[6]; [15],0.515 ± 0.49
same,promoter activity interaction Z-score,[6]; [16],-0.357 ± 0.42
same,promoter activity interaction Z-score,[6]; [17],-0.0523 ± 0.77
same,promoter activity interaction Z-score,[6]; [18],0.108 ± 1.1
same,promoter activity interaction Z-score,[6]; [19],0.274 ± 0.22
same,promoter activity interaction Z-score,[6]; [20],0.331 ± 2.3
same,promoter activity interaction Z-score,[6]; [21],-0.437 ± 0.62
same,promoter activity interaction Z-score,[6]; [22],-0.524 ± 0.86
